Source: PubChem BioAssay
HEK cytotox: HEK 293 cell cytotoxicity; HEK 293 viability, ATP luminescence (CellTiter-Glo), 48-72 h; Potency, µM (highest dose often 115 µM), inactives show at the highest dose activity change, negative = cytotoxicity, most hits filed as inhibitors; 94,000 compounds, 6.6% hits; further: nearly all actives have a fitted effect of over 60% in size
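Read-out: CellTiter-Glo ATP luminescence. Cells: HEK 293, 250 cells/well. Exposure: 48 or 72 hr, 37 degree Celsius.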
NPR1 antag: blocks ANP-stimulated signaling of human Npr1 receptor | P16066 | HEK293 hNpr1 GloSensor cGMP, ANP-stimulated luminescence | 76,000 compounds, 1.6% hits | Potency, µM (doses to about 46.3 µM), without a hit: top-dose activity change, negative = inhibition, actives largely listed as inhibitors; calls by dose curve; further: nearly all actives have a fitted effect of over 60% in size
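Compound pre-incubated 30 min at room temperature on GloSensor-loaded HEK293 cells stably carrying hNpr1 and the pGS-40F cGMP biosensor. Stimulation uses hNppA at 0.1 nM final; luminescence is taken at baseline and 20 min post-agonist.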
NIH3T3 tox: kills NIH 3T3 cells | NIH 3T3 viability, CellTiter-Glo ATP luminescence, 48-72 h | Potency, µM (series often up to 96.7 µM), for inactives: top-dose activity change, negative = cytotoxicity, most hits filed as inhibitors | 94,000 compounds, 4.3% hits | AID 1345082; further: nearly all actives have a fitted effect of over 55% in size
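NIH 3T3 cells at 400 cells/well received 23 nL of compound by pintool and were incubated 48 or 72 h at 37 °C. Viability was read as ATP-coupled CellTiter-Glo luminescence.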
Luciferase inh: Photinus pyralis luciferase inhibition; P08659; purified P. pyralis luciferase, luminescence, biochemical; Potency, µM (doses to about 115 µM), most hits filed as inhibitors; 76,000 compounds, 2.5% hits; AID 1347043; further: nearly all actives have a fitted effect of over 65% in size
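Biochemical qHTS: compound (6-point titration) added to 10uM D-luciferin plus 10uM ATP in Tris acetate pH 7.5 buffer with Mg, Tween-20 and BSA, then purified enzyme at 10nM; light output imaged.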
* hit, by the source's call; i = inactive; ? = inconclusive; / = no result given; [ ] = dose if it differs, or a comment. This is a sample that favours compounds with a hit; in the whole collection about 11% have one here. Unless noted, the call rests on the fitted dose curve; in most records, active means well fitted curve in the direction sought with a large enough effect; inconclusive means small, poorly fitted or top-dose-only effect, or another doubt; inactive means no such curve, though single readings can be large; an effect the other way counts as inactive or inconclusive. On the % scale 0 is the no-effect control and ±100 the full control effect; potency means the concentration at half of the fitted maximal effect.

SMILES	HEK cytotox	NPR1 antag	NIH3T3 tox	Luciferase inh
O=C(CN1CCCCCCC1)N1CCn2nc(Cc3ccccc3)cc2C1	-29%	-13%	?	i
CCOCCNC(=O)C1CCCN1c1nccc(Nc2ccccc2F)n1 (centres undefined)	-12%	/	-10%	/
O=C(NCc1ccc(F)cc1)c1nc2cccnc2n(C2CC2)c1=O	-4%	/	-28%	/
Cc1noc(C)c1CN1C[C@@H]2[C@H](C1)N(CCOc1ccccc1)C(=O)C(C)(C)[S+]2(=O)[O-]	-23%	-1%	16µM*	i
COc1ccc(NC(=O)[C@@H]2C[C@@H](c3cccc(C(F)(F)F)c3)N(C)C2)cc1OC	?	-22%[70.6 µM]	?	i
COc1cccc(-c2cn3cc(C(=O)NCCCc4ccccc4)nc3s2)c1	?	/	35µM*	/
O=c1n(-c2ccncc2)nc2n1CCN(Cc1ccccc1)C2	79µM*	-27%[70.6 µM]	?	?
O=C(NCC1CN(C(=O)Cc2ccc(OC(F)(F)F)cc2)CC12CN(c1ccccc1)C2)Nc1ccccc1 (centres undefined)	?	-8%	28µM*	i
Cn1nc(C2CC2)cc1NC(=O)c1ccc(Cl)nc1	-6%[172 µM]	/	-26%[138 µM]	/
O=[N+]([O-])c1cccc(-c2noc([C@@H]3C[C@@H](O)CN3Cc3ncc[nH]3)n2)c1	-17%[172 µM]	3%[70.6 µM]	-20%[174 µM]	i
Cc1[nH]cnc1CN1CCCC(C(=O)Nc2ccc(-c3cccc(F)c3)cc2)C1 (centres undefined)	25µM*	6%	?	i
c1cc(N2CCCCC2)ccc1-c1n[nH]c(C2CCOC2)n1 (centres undefined)	-11%	-29%	?	6.3µM*
Cc1c(-c2ccccc2F)[nH]c2ccc(CNS(=O)(=O)C3CC3)cc12	35µM*	?	?	?
Cc1nc(-c2ccccc2)n(Cc2cccc(C(F)(F)F)c2)c(=O)c1CCO	50µM*	1%	?	i
CNC(=O)Nc1ccc(C)n(CC(=O)N2CCN(c3ccccc3OC)CC2)c1=O	4%	5%	i	i
Fc1ccc(-c2nc(CC3CCNC3)no2)cc1 (centres undefined)	4%	1%	-14%	i
CC(C)CCN1CCCC2(C1)NC(=O)c1ccccc1O2 (centres undefined)	-12%[172 µM]	19%[70.6 µM]	-19%[138 µM]	i
COc1ccccc1C(=O)N1CCC2(CC1)OC(=O)N(Cc1ccccc1C#N)C2(C)c1ccccc1 (centres undefined)	?	1%	-26%	i
COc1ccc(Nc2ccnc(N3CCC(NC(=O)Cc4ccc(F)cc4)CC3)n2)cc1	40µM*	/	?	/
O=C(NCCOc1cccnc1)c1cn(Cc2cccc(C(F)(F)F)c2)nn1	28µM*	-1%	?	i
CN1CC(=O)N(c2ccccc2)Cc2c(NCCCc3ccccc3)ncnc21	?	-10%	?	i
CCc1ccc(NC(=O)c2ccc3c(c2)N(C)C2CCCCCN2C3=O)cc1 (centres undefined)	?	-14%	i	?
COc1ccc(CN2CC(COc3ccccc3)Oc3ncccc3[S+]2(=O)[O-])cc1 (centres undefined)	22µM*	/	?	/
COC1CCN(C(=O)C2(C)CN(Cc3ccccc3)Cc3ccc(Nc4ccccc4)nc32)CC1 (centres undefined)	?	-17%	?	i
COCc1ccc(CN2CCCC(C(=O)Nc3cccc(-n4cccn4)c3)C2)o1 (centres undefined)	?	9%	-20%	i
SMILES	HEK cytotox	NPR1 antag	NIH3T3 tox	Luciferase inh
O=C(NC1CCC1)C1CCCN1C(=O)c1cccc(-c2cccnc2)c1 (centres undefined)	i	/	-6%	/
CN(C)c1cccc(C(=O)NC2CCCN(c3cc(-c4ccccc4)[nH]n3)C2)c1 (centres undefined)	?	-11%	?	35µM*
CCc1nc2c(c(-c3ccc(O)cc3)n1)CN(Cc1ccc(C(F)(F)F)cc1)CC2	?	5%	?	i
Oc1ccccc1CN1CCNc2cc(Nc3cccnc3)ncc2C1	63µM*	-7%[70.6 µM]	?	?
COc1ccc(NC(=O)Cn2c(N3CCN(c4ccccc4)CC3)nc(C)cc2=O)cc1Cl	?	-15%	?	i
CCN1C(=O)C2CC3(CCN(C(=O)c4ccc(C)s4)CC3)CN2C1=O (centres undefined)	-22%	-1%	-14%	i
Cc1ccc(C2Cn3cnc(C(=O)N4CCC(C(=O)NCc5ccccc5)CC4)c3CO2)cc1 (centres undefined)	?	-11%	-13%	40µM*
c1ccc(CN2CC(CNc3cccnc3)C3(C2)CN(c2ccccc2)C3)cc1 (centres undefined)	?	-4%[70.6 µM]	50µM*	i
